Test: probe aXIP binding to arrayed compounds – biochemical, NeuroSMM set, 635/667 nm fluorescence, primary screen (AID 1119);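 further: probe is the protein aXip251-270 applied at 1 µg/mL to compound-printed slides; binding of probe to printed compounds measured as 667 nm fluorescence plus signal to noise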
Conditions: small-molecule microarray, higher = more signal, called active from +8 up or from −8 down

Composite Z-score, inactive:
CC#CC(=O)Oc1ccccc1C=CC(=O)OCC -0.263
CC(C)CNC(=O)[C@@]1(Cc2ccccc2I)c2ccccc2C(=O)N(C2CCCCC2)[C@H]1c1ccc(CO)cc1 2.21
O=C(c1ccccc1)N1C(=O)[C@]2(COC(c3ccc(OCCCO)cc3)=N2)Cc2ccccc21 3.03
CC(C)(C)OC(=O)CC[C@]1(C(=O)N2CCOCC2)N=C(c2ccc(OCCCO)cc2)O[C@H]1c1ccccc1N=[N+]=[N-] 0.103
COCCOC(=O)N1C(=O)[C@@]2(c3cc(C#CCC(C(=O)OC)C(=O)OC)ccc31)[C@H](c1ccccc1OCCO)N1[C@H](c3ccccc3)[C@H](c3ccccc3)OC(=O)[C@H]1[C@@H]2C(=O)NC[C@H](O)c1ccccc1 0.577
COCCCNC(=O)[C@]1(CCC(=O)OC(C)(C)C)N=C(c2ccc(OCCCO)cc2)O[C@@H]1c1ccccc1CN=[N+]=[N-] 0.0707
CCOC(=O)C1=C[C@@H](C(C)(C)C)N(S(=O)(=O)c2ccc(C)cc2)[C@H]1c1ccc(F)cc1 -0.171
COc1cc(NN2C(C(O)c3ccco3)C=CC3C(=O)N(c4ccccc4)C(=O)C32)cc(OC)c1OC (stereo not given) 0.32
CCC(CC)C(O)C1C=CC2C(=O)NC(=O)C2N1Nc1ccc(Cl)cc1Cl (stereo not given) 0.818
CCCC[C@H]1OB(O)C[C@H]2C1=C(COC)Cn1c(=O)n(-c3ccccc3)c(=O)n12 -0.166
C=C(COC)/C(=C/C[C@@H](OC(C)=O)c1ccc(OCCO)cc1)c1cnc2ccccc2c1 -0.225
CN(C)C(=O)[C@@]1(CCS(=O)(=O)c2ccccc2)COC(c2ccc(OCCCO)cc2)=N1 0.319
CCCCCCc1nc(-c2ccc(OC)nc2)cc2c1[Si](C(C)C)(C(C)C)O[C@H]2c1ccccc1 0.131
O=C(CS)NCCCCCCNC(=O)[C@@H]1C[C@@H]2C(=O)N[C@@H](Cc3ccccc3)C(=O)N2[C@@H]1c1cccc(OCCO)c1 0.439
COC(=O)[C@@]1(Cc2ccc(OC)cc2)[C@H]2c3cc(C(=O)N(C)C)n(Cc4ccc(S(C)(=O)=O)cc4)c3C[C@H]2CN1C(=O)c1ccccc1 -0.357
O=C1C[C@@](C(=O)NC2CC2)(c2ccc([N+](=O)[O-])cc2)[C@@H](c2ccc(CO)cc2I)N1C1CCCCC1 0.142
CN1C=C(C(=O)OCCS(C)(=O)=O)C(C(=O)OCCS(C)(=O)=O)=CC(c2ccc(CO)cc2)=CC1C1CC1 (stereo not given) 0.0063
O=C1NC(=O)C2C1C=CC(C(O)c1cc(C(F)(F)F)cc(C(F)(F)F)c1)N2Nc1ccccn1 (stereo not given) 0.416
CN(C)CCCCCCNC(=O)[C@@H]1C[C@@H]2C(=O)N[C@@H](Cc3ccccc3)C(=O)N2[C@@H]1c1ccc(O)cc1 0.675
Cc1nc2cc(Br)ccc2c(=O)o1 0.239
O=C(NC1CC1)[C@@H]1c2ccccc2C(=O)N(Cc2ccccc2Cl)[C@H]1c1ccc(CO)cc1 0.0965
O[C@@H](Cc1ccccc1)[C@H]1C2C=CCCC=C2CN1Cc1cccc(Cl)c1 (stereo not given in full) 0.0338
COCCOC(=O)N1C(=O)[C@@]2(c3cc(C#CCNC(N)=O)ccc31)[C@H](C(=O)N1CCN(c3ncccn3)CC1)[C@H]1C(=O)O[C@H](c3ccccc3)[C@H](c3ccccc3)N1[C@@H]2c1ccc(OCCO)cc1 0.242
COCCOC(=O)N1C(=O)[C@@]2(c3cc(C#CCNC(N)=O)ccc31)[C@H](C(=O)Nc1nc3ccccc3s1)[C@H]1C(=O)O[C@H](c3ccccc3)[C@H](c3ccccc3)N1[C@@H]2c1ccc(OCCO)cc1 -0.335
CC(C)C(O)C1C=CC2C(=O)N(c3ccccc3)C(=O)C2N1Nc1ccc([N+](=O)[O-])cc1 (stereo not given) 2.65
CCOC(=O)C[C@H]1[C@H](OC(=O)c2ccccc2-c2ccccc2)[C@@H](NC(=O)CC(C)C)c2cc(OCCCO)ccc2N1C(=O)Cc1ccc(OC)cc1 0.692
C=C(CCCC)/C(=C/C[C@H](OC(C)=O)c1ccccc1OCCO)c1cc(C(=O)OC)ccc1OC 0.0578
C=CCC(OC(C)=O)[C@@H]1[C@@H](N(Cc2ccc(-c3ccccc3)cc2)C(=O)Cc2ccc(OC)cc2)c2cc(OCCCO)ccc2N1C(=O)Cc1ccc2ccccc2c1 (stereo not given in full) 0.142
COc1ccc(CCNC(=O)[C@@]2(Sc3ccc(C)cc3)CC(=O)N(C3Cc4ccccc4C3)[C@@H]2c2ccc(CO)cc2I)cc1 -0.235
COC(=O)[C@@]1(Cc2ccccc2)N=C(c2ccc(OCCCO)cc2)O[C@H]1c1ccccc1 0.216
COCCOC(=O)N1C(=O)[C@@]2(c3cc(C#CCC(C(=O)OC)C(=O)OC)ccc31)[C@H](c1ccccc1OCCO)N1[C@H](c3ccccc3)[C@H](c3ccccc3)OC(=O)[C@H]1[C@@H]2C(=O)N1CCN(c2ncccn2)CC1 0.347
C=C(CCCC)/C(=C/C[C@@H](OC(=O)c1ccncc1)c1ccc(OCCO)cc1)c1cc(C(=O)OC)ccc1OC -0.367
CCCCN1CC=CC23O[C@@H]4C=CCCOC(=O)C4[C@H]2C(=O)N(CCCCCCO)[C@@H]3C1=O (stereo not given in full) 0.0289
CN(C)CCCC[C@@H]1NC(=O)[C@H]2C[C@@H](C(=O)NCCCCCCN)[C@@H](c3ccc(O)cc3)N2C1=O 0.37
COc1ccc(-c2cc3c(c(-c4ccc(Oc5ccccc5)cc4)n2)[Si](C(C)C)(C(C)C)OC3)cn1 -0.108

Source: PubChem BioAssay
